Columns and labels:
Experiment in all cases: DAPPL (digital affinity profiling via proximity ligation, sequencing); 10 mM Tris-HCl pH 7.5, 50 mM NaCl, 1 mM DTT, 4% glycerol, room temperature, 30 min; GST-TFs on glutathione beads, 16-mer random dsDNA library, 0.1% formaldehyde crosslink after washing; high values mean tight binding
Conditions in all cases: protein: recombinant; tags: N-terminal GST; dsDNA, one strand shown
[1] = target: T1, FLI1 (Homo sapiens, UniProt Q01543 1-452)
T1 sequence: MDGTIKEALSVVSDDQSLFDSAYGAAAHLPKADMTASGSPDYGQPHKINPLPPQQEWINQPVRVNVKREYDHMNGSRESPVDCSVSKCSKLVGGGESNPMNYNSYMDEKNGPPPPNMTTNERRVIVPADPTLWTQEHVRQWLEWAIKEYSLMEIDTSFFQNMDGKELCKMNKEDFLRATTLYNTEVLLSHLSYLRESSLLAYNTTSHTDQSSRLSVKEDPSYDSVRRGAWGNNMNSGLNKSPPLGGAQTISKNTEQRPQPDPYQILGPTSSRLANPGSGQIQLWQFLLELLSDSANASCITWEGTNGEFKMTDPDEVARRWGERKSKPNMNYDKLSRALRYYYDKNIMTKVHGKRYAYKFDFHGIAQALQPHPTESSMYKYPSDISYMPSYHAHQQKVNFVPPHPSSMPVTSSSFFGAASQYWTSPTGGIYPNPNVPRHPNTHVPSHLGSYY
Procedure, shortened: (§1)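 The binding signal reported is, for every hexamer, its read frequency for a factor over its read frequency for the tag-only sample. Reads came from pools of yeast-expressed, GST-fused human transcription factors on glutathione beads, barcoded with DNA and mixed with that sample, which were incubated with 200 nmole of a random double-stranded 16-mer DNA library in Tris/NaCl/DTT/glycerol buffer at room temperature for 30 min. After washing, the pools were crosslinked with 0.1% formaldehyde, proximity-ligated with BsaI/T4 ligase for 1 h at 37 °C, PCR-amplified and sequenced on an Illumina NextSeq500.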

[2] = target: T2, ELK1 (Homo sapiens, UniProt P19419 1-428)
T2 sequence: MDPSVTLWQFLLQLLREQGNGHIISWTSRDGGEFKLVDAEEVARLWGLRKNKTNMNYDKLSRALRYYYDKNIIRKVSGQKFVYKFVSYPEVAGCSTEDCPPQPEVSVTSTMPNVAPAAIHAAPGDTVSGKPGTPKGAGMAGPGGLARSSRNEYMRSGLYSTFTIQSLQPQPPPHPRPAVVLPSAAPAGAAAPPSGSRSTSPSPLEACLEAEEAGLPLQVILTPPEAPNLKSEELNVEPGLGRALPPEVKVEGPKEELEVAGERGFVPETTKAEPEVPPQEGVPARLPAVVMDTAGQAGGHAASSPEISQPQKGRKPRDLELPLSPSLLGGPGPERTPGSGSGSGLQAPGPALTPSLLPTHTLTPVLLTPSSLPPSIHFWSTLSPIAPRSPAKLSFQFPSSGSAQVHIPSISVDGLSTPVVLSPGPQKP
Procedure, shortened: as §1

[3] = target: T3, GABPA (Homo sapiens, UniProt Q06546 1-454)
T3 sequence: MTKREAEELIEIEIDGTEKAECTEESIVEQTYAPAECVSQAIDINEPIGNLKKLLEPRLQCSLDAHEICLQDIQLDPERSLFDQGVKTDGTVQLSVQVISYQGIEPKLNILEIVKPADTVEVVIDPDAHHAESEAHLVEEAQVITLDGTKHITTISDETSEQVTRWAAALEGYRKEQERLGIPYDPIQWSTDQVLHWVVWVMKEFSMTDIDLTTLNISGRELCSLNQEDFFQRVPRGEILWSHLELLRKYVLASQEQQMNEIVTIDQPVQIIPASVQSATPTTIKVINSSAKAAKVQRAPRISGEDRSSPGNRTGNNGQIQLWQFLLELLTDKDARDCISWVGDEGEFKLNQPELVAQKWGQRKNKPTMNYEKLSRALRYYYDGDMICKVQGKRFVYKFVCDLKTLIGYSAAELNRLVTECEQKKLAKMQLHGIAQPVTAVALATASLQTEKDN
Procedure, shortened: as §1

[4] = target: T4, ERG (Homo sapiens, UniProt P11308 1-479)
T4 sequence: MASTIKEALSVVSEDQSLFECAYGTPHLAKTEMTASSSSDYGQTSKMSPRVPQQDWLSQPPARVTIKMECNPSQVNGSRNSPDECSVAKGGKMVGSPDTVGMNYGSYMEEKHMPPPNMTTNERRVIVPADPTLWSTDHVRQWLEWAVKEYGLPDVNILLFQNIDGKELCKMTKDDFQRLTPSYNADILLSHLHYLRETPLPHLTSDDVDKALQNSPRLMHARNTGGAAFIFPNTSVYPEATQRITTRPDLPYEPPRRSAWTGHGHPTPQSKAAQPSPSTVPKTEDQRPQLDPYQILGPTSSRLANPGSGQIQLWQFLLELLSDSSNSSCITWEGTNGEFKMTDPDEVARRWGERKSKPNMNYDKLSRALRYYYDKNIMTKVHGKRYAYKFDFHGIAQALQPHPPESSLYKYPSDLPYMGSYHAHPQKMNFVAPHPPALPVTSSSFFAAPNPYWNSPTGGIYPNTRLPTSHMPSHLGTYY
Procedure, shortened: as §1

[5] = target: ELF1 (Homo sapiens, UniProt P32519 1-619)
Procedure, shortened: as §1

[6] = target: T5, EHF (Homo sapiens, UniProt Q9NZC4 1-300)
T5 sequence: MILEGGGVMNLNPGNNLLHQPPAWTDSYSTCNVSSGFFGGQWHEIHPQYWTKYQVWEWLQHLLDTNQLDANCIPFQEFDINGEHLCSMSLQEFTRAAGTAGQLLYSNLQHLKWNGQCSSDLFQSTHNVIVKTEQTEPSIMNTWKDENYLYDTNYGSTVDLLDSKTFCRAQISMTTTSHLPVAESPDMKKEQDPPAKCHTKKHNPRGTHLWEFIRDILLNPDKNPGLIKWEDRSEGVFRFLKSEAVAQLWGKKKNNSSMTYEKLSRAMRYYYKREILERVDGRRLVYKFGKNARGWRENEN
Procedure, shortened: as §1

[7] = target: SPI1 (Homo sapiens, UniProt P17947 1-270)
Procedure, shortened: as §1

[8] = target: SPIB (Homo sapiens, UniProt Q01892 1-262)
Procedure, shortened: as §1

[9] = target: T6, ELK3 (Homo sapiens, UniProt P41970 1-407)
T6 sequence: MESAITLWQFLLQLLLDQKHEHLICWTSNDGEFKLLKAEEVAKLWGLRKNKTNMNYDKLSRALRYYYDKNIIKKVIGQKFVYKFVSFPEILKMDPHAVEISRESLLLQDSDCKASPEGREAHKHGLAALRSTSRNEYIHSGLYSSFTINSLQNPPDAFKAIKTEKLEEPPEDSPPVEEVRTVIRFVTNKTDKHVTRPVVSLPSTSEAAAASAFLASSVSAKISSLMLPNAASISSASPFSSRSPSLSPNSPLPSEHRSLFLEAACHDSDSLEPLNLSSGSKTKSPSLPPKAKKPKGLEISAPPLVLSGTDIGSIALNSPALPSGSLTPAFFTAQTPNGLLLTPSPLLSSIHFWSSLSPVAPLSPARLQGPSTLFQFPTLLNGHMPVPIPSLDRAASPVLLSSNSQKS
Procedure, shortened: as §1

ELF1, sequence (P32519 whole entry): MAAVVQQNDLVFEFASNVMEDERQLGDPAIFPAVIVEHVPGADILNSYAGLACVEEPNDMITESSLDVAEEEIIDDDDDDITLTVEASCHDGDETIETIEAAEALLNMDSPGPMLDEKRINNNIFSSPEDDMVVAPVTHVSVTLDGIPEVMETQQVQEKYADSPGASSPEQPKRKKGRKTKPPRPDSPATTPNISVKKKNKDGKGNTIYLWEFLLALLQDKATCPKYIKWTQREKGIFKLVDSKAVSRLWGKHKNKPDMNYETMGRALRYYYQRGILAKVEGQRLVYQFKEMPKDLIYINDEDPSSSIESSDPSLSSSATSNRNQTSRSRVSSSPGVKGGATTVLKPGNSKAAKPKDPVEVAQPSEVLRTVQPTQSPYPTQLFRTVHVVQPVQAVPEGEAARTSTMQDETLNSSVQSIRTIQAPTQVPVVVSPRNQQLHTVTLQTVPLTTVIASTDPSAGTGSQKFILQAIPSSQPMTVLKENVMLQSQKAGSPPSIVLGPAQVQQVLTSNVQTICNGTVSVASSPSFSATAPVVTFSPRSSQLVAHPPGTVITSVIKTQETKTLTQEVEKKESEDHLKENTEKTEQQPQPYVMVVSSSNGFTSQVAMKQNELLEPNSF
SPIB, sequence (Q01892 whole entry): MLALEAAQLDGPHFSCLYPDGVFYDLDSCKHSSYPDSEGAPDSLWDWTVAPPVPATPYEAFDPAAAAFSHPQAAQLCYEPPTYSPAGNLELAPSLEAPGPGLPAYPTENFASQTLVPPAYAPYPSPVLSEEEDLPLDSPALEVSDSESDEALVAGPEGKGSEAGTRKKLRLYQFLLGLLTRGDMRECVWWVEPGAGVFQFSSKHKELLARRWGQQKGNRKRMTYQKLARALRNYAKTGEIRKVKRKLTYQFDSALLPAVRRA

Row | Sequence | binding signal [1] | binding signal [2] | binding signal [3] | binding signal [4] | binding signal [5] | binding signal [6] | binding signal [7] | binding signal [8] | binding signal [9]
1 | CTATCT | 1.26 fold enrichment (6-mer frequency, TF over GST control) | 1.43 fold enrichment (6-mer frequency, TF over GST control) | 1.34 fold enrichment (6-mer frequency, TF over GST control) | 1.29 fold enrichment (6-mer frequency, TF over GST control) | 1.34 fold enrichment (6-mer frequency, TF over GST control) | 1.54 fold enrichment (6-mer frequency, TF over GST control) | 1.42 fold enrichment (6-mer frequency, TF over GST control) | 1.28 fold enrichment (6-mer frequency, TF over GST control) | 1.48 fold enrichment (6-mer frequency, TF over GST control)
2 | TTTCGT | 1.31 fold enrichment (6-mer frequency, TF over GST control) | 1.38 fold enrichment (6-mer frequency, TF over GST control) | 1.37 fold enrichment (6-mer frequency, TF over GST control) | 1.23 fold enrichment (6-mer frequency, TF over GST control) | 1.41 fold enrichment (6-mer frequency, TF over GST control) | 1.46 fold enrichment (6-mer frequency, TF over GST control) | 1.27 fold enrichment (6-mer frequency, TF over GST control) | 1.47 fold enrichment (6-mer frequency, TF over GST control) | 1.25 fold enrichment (6-mer frequency, TF over GST control)
3 | AAAGTA | 1.14 fold enrichment (6-mer frequency, TF over GST control) | 1.1 fold enrichment (6-mer frequency, TF over GST control) | 1.17 fold enrichment (6-mer frequency, TF over GST control) | 1.13 fold enrichment (6-mer frequency, TF over GST control) | 1.13 fold enrichment (6-mer frequency, TF over GST control) | 1.15 fold enrichment (6-mer frequency, TF over GST control) | 1.1 fold enrichment (6-mer frequency, TF over GST control) | 1.18 fold enrichment (6-mer frequency, TF over GST control) | 1.24 fold enrichment (6-mer frequency, TF over GST control)
4 | CTTAGT | 1.17 fold enrichment (6-mer frequency, TF over GST control) | 1.17 fold enrichment (6-mer frequency, TF over GST control) | 1.2 fold enrichment (6-mer frequency, TF over GST control) | 1.18 fold enrichment (6-mer frequency, TF over GST control) | 1.25 fold enrichment (6-mer frequency, TF over GST control) | 1.22 fold enrichment (6-mer frequency, TF over GST control) | 1.07 fold enrichment (6-mer frequency, TF over GST control) | 1.19 fold enrichment (6-mer frequency, TF over GST control) | 1.19 fold enrichment (6-mer frequency, TF over GST control)
5 | AATTAA | 1.26 fold enrichment (6-mer frequency, TF over GST control) | 1.2 fold enrichment (6-mer frequency, TF over GST control) | 1.22 fold enrichment (6-mer frequency, TF over GST control) | 1.26 fold enrichment (6-mer frequency, TF over GST control) | 1.27 fold enrichment (6-mer frequency, TF over GST control) | 1.22 fold enrichment (6-mer frequency, TF over GST control) | 1.26 fold enrichment (6-mer frequency, TF over GST control) | 1.21 fold enrichment (6-mer frequency, TF over GST control) | 1.31 fold enrichment (6-mer frequency, TF over GST control)
6 | CTGCTT | 1.69 fold enrichment (6-mer frequency, TF over GST control) | 1.57 fold enrichment (6-mer frequency, TF over GST control) | 1.59 fold enrichment (6-mer frequency, TF over GST control) | 1.6 fold enrichment (6-mer frequency, TF over GST control) | 1.65 fold enrichment (6-mer frequency, TF over GST control) | 1.88 fold enrichment (6-mer frequency, TF over GST control) | 1.75 fold enrichment (6-mer frequency, TF over GST control) | 1.54 fold enrichment (6-mer frequency, TF over GST control) | 1.58 fold enrichment (6-mer frequency, TF over GST control)
7 | ACGAAT | 1.12 fold enrichment (6-mer frequency, TF over GST control) | 1.1 fold enrichment (6-mer frequency, TF over GST control) | 1.22 fold enrichment (6-mer frequency, TF over GST control) | 1.07 fold enrichment (6-mer frequency, TF over GST control) | 1.15 fold enrichment (6-mer frequency, TF over GST control) | 1.13 fold enrichment (6-mer frequency, TF over GST control) | 1.13 fold enrichment (6-mer frequency, TF over GST control) | 1.15 fold enrichment (6-mer frequency, TF over GST control) | 1.13 fold enrichment (6-mer frequency, TF over GST control)

Reference: PMC7862700, “An all-to-all approach to the identification of sequence-specific readers for epigenetic DNA modifications on cytosine”
